High-throughput results: PubChem, Buhrlage Lab, Dana-Farber Cancer Institute and Novartis Institutes for BioMedical Research (Cambridge, Mass)
Compounds with a hit are over-represented: about 12% of the library has one in this group of screens.
OTUD3 inh – inhibitors of human OTUD3 deubiquitinase; Q5T2D3; purified OTUD3, Ub-rhodamine fluorescence, 2 h; inhibition, % at 25 µM; 0.7% of 47,000 active; AID 1645858
USP30 inh – human USP30 deubiquitinase inhibition | purified USP30, Ub-rhodamine cleavage fluorescence | 5.3% of 47,000 active | Q70CQ3 | inhibition, % at 25 µM | AID 1645860
USP17 inh – inhibitors of human USP17 deubiquitinase. A8MUK1. purified USP17, Ub-rhodamine cleavage fluorescence, 3 h. inhibition, % at 50 µM. 6.5% of 47,000 active
Target sequence (A8MUK1 whole entry, looked up): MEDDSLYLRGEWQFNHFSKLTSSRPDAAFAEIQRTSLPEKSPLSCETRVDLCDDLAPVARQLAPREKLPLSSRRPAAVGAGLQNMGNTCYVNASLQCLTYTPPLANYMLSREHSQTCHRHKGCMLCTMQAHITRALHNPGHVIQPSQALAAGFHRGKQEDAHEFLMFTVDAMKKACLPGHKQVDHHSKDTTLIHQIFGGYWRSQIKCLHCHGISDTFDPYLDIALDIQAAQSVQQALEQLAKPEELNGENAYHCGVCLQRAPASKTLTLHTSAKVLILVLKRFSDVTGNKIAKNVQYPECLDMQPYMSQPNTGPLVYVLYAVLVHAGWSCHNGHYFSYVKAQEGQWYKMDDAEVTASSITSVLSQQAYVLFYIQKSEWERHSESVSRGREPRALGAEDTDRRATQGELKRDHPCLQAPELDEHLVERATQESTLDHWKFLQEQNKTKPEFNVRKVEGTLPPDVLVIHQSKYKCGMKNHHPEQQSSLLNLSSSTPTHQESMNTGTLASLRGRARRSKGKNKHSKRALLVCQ
USP28 inh – inhibitors of human USP28 deubiquitinase; 3% of 47,000 active; purified USP28, Ub-rhodamine cleavage fluorescence, 30 min; Q96RU2; inhibition, % at 25 µM
Numbers without * were called inactive. No stated cut-off is given here; in the data, active means inhibition above about 30%; inactive means the rest.

Results for Cc1ccc(NC(=O)C2C3C=CC4(O3)C2C(=O)N(CCc2ccccc2)C4C(=O)NC2CCCCC2)cc1C (stereo not drawn) ?
OTUD3 inh: 18; USP30 inh: 28; USP17 inh: 30*; USP28 inh: 8

Results for O=C(CCc1nnc2ccc(N3CCOCC3)nn12)N1CCCC1 ?
OTUD3 inh: 1; USP30 inh: 4; USP17 inh: 1; USP28 inh: 0

What do the screens show for `COc1ccccc1-n1cc(-c2ccccc2)c2c(NC3CC3)ncnc21`?
OTUD3 inh: -8; USP30 inh: 1; USP17 inh: -3; USP28 inh: 7

Results for O=c1c2cnc(N3CCN(c4ccc(F)cc4)CC3)nc2ccn1Cc1cccnc1 ?
OTUD3 inh: -4; USP30 inh: 0; USP17 inh: 7; USP28 inh: -4

Results for Cc1nc(-c2cccc(NC(=O)c3ccccc3Cl)c2)no1 ?
OTUD3 inh: 15; USP30 inh: 18; USP17 inh: 5; USP28 inh: 52*

Results for O=C(Nc1ccc2c(c1)CCN2S(=O)(=O)c1ccccc1)Nc1ccc(F)cc1F ?
OTUD3 inh: 7; USP30 inh: 15; USP17 inh: 16; USP28 inh: 43*

What do the screens show for `Cc1ccc(N2CC(c3nc4ccccc4n3CCCOc3ccccc3)CC2=O)cc1` (stereo not drawn)?
OTUD3 inh: 4; USP30 inh: 56*; USP17 inh: 60*; USP28 inh: 11

How did O=C(O)C(Cc1ccccc1)NS(=O)(=O)c1ccc2c(c1)OCCO2 (stereo not drawn) do in these assays?
OTUD3 inh: 6; USP30 inh: 1; USP17 inh: -8; USP28 inh: 6

How did CC(C)c1noc(-c2ccc(OCC(=O)N3CCN(c4ccccc4F)CC3)cc2)n1 do in these assays?
OTUD3 inh: 1; USP30 inh: 0; USP17 inh: 4; USP28 inh: -2

What do the screens show for `O=C(Cn1c(=O)c2cccnc2n(-c2ccccc2)c1=O)Nc1cccc(F)c1`?
OTUD3 inh: 7; USP30 inh: -20; USP17 inh: -4; USP28 inh: 2

How did CCC1(C)Cc2ccccc2-c2[nH]c(=O)n(-c3cccc(C)c3)c(=O)c21 (stereo not drawn) do in these assays?
OTUD3 inh: 2; USP30 inh: 11; USP17 inh: 1; USP28 inh: 8

What do the screens show for `O=C(Nc1ccc2c(c1)OCCO2)c1cc(CN2CCOCC2)on1`?
OTUD3 inh: 0; USP30 inh: 9; USP28 inh: 53*

Results for COc1ccc2[nH]cc(S(=O)(=O)c3ccc(C#N)cc3)c(=O)c2c1 ?
OTUD3 inh: 6; USP30 inh: 19; USP17 inh: 31*; USP28 inh: 14

How did COc1ccc(NC(=O)CC(=O)c2ccc([N+](=O)[O-])cc2)cc1S(=O)(=O)Nc1ccc(Cl)cc1 do in these assays?
OTUD3 inh: 13; USP30 inh: 61*; USP17 inh: 38*; USP28 inh: 26

Results for O=C(CCCCn1c(=O)c2ccccc2n(CC(=O)Nc2ccc(F)c(Cl)c2)c1=O)NCc1ccco1 ?
OTUD3 inh: 26; USP30 inh: -6; USP17 inh: 70*; USP28 inh: 22

What do the screens show for `Cc1ccc(-n2cc3c(N4CCCC(C(=O)NCC5CCCCC5)C4)ncnc3n2)cc1` (stereo not drawn)?
OTUD3 inh: -9; USP30 inh: 39*; USP17 inh: 60*; USP28 inh: 10

Results for CCOc1ccc2nc(NC(=O)C3CCN(S(=O)(=O)c4ccc5c(c4)CC(C)N5C(C)=O)CC3)sc2c1 (stereo not drawn) ?
OTUD3 inh: -11; USP30 inh: 50*; USP17 inh: 13; USP28 inh: -11

Results for CC(C)(C)C(=O)Cn1c(=O)n(Cc2ccc3c(c2)OCO3)c(=O)c2ccc(C(=O)NC3CCCCC3)cc21 ?
OTUD3 inh: 0; USP30 inh: 2; USP17 inh: 0; USP28 inh: -4

What do the screens show for `NS(=O)(=O)c1ccc(NS(=O)(=O)c2ccc(NC(=O)Nc3ccc(Cl)cc3)cc2)cc1`?
OTUD3 inh: 20; USP30 inh: 49*; USP17 inh: 41*; USP28 inh: 75*

Results for Cc1ccc2c(c1)c1ncn(Cc3nc(C)no3)c(=O)c1n2CC(=O)NCc1ccccc1 ?
OTUD3 inh: 23; USP30 inh: 87*; USP17 inh: 72*; USP28 inh: 58*

Results for CCOC(=O)c1c(NC(=O)c2cccc(C)c2)sc(C(C)=O)c1C ?
OTUD3 inh: -16; USP30 inh: -84; USP17 inh: -17; USP28 inh: -22

Results for CCCCn1cnc2c3cc(F)ccc3n(C)c2c1=O ?
OTUD3 inh: 0; USP30 inh: 65*; USP17 inh: 65*; USP28 inh: 22

Results for CCOc1ccccc1-c1nn2c(-c3cccnc3)nnc2s1 ?
OTUD3 inh: -6; USP30 inh: -2; USP17 inh: 0; USP28 inh: -1

How did O=C(NC1CCC1)c1c2c(-c3ccncc3)ncnc2n2ccccc12 do in these assays?
OTUD3 inh: 10; USP17 inh: 68*

How did Cc1ccc(NC(=O)N2CCC3(C2)C(=O)N(C)c2ccccc23)cc1 (stereo not drawn) do in these assays?
OTUD3 inh: 4; USP30 inh: 5; USP17 inh: 9; USP28 inh: 8

How did COc1ccc(NS(=O)(=O)c2cccc(NC(=O)CCC(=O)c3ccc(Cl)cc3)c2)cc1 do in these assays?
OTUD3 inh: -4; USP30 inh: -1; USP17 inh: 9; USP28 inh: 4

Results for Cc1cc2nc(NC(=O)NC3CCCCC3)sc2cc1C ?
OTUD3 inh: 25; USP30 inh: 36*; USP17 inh: -39; USP28 inh: 14

How did Cc1cccc(Cn2cnc(NS(=O)(=O)c3cn(C)nc3C)n2)c1 do in these assays?
OTUD3 inh: 0; USP30 inh: 9; USP17 inh: 1; USP28 inh: 2

How did Cc1ccc2[nH]cc(S(=O)(=O)c3cc(F)cc(F)c3)c(=O)c2c1 do in these assays?
OTUD3 inh: 7; USP30 inh: 8; USP17 inh: 12; USP28 inh: 6

What do the screens show for `COc1ccc(/C=C/c2cc(OC)cc(=O)o2)cc1`?
OTUD3 inh: 24; USP30 inh: 32*; USP17 inh: 30*; USP28 inh: 17

What do the screens show for `COc1ccc(-c2nc3c(c(SCC(=O)Nc4ccc(OC)cc4OC)n2)COC(C)(C)C3)cc1`?
OTUD3 inh: -8; USP30 inh: 0; USP17 inh: -7; USP28 inh: -6

Results for Cc1cccc(C(=O)N2C[C@@H]3OCCN(CC4CC4)[C@@H]3C2)c1 ?
OTUD3 inh: 24; USP30 inh: 11; USP17 inh: 17; USP28 inh: 12

What do the screens show for `CCOC(=O)C1=C(CN2CCC3(CC2)OCCO3)NC(=O)NC1c1cccc(OC)c1OC` (stereo not drawn)?
OTUD3 inh: 4; USP30 inh: 3; USP17 inh: 1; USP28 inh: 6

Results for CC(=O)c1cccc(NC(=O)c2ccc3c(c2)CCN3C(=O)C2CC2)c1 ?
OTUD3 inh: -6; USP30 inh: -17; USP17 inh: 19; USP28 inh: 23

Results for O=C(c1ccco1)N1CCN(C(c2cccc(F)c2)c2sc3ncnn3c2O)CC1 (stereo not drawn) ?
OTUD3 inh: 5; USP30 inh: 0; USP17 inh: 0; USP28 inh: 1

How did O=C(Nc1cccc(F)c1)C1CCCN(S(=O)(=O)N2CCCCCC2)C1 (stereo not drawn) do in these assays?
OTUD3 inh: 18; USP30 inh: 26; USP17 inh: 53*; USP28 inh: 10
